Shown are actives, neighbours in structure and some others; about 21% of the full set was active somewhere.
RORg inh = qHTS for inhibitors of ROR gamma transcriptional activity; Drosophila S2 Gal4-RORgamma UAS-luciferase reporter, 20 h; 310,000 compounds, 5.4% hits; Potency, µM (top dose mostly 53.6 µM), without a hit: at the highest dose activity change, negative = inhibition, usual class: inhibitors; AID 2551, 2010; Nuclear receptor ROR-gamma (Mus musculus), P51450; note: potency is the fitted concentration of half-maximal effect; nearly all actives have a fitted effect of over 60% in size
Target sequence (P51450 whole entry, looked up, the tested form may be a part): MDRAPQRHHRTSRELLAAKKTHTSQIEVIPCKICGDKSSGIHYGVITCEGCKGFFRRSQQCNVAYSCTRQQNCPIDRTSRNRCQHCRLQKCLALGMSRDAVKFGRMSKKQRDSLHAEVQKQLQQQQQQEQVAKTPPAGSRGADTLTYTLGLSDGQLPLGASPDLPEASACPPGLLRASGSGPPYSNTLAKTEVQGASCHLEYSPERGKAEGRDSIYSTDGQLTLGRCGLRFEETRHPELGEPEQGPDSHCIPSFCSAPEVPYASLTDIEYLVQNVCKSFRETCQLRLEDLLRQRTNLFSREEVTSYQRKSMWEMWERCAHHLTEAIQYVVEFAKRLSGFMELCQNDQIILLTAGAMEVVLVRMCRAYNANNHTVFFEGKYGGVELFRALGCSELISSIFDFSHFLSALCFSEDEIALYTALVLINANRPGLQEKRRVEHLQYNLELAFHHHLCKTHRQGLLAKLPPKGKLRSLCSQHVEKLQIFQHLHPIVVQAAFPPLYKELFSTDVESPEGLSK
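In this cell-based reporter format, copper sulfate (700 uM final) drives Gal4–ROR gamma fusion expression from a metallothionein promoter in Drosophila Schneider cells; compounds preincubated 1 hr, reporter read after 20 hr at ambient temperature.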
TDP1 cell noCPT = qHTS for Inhibitors of human tyrosyl-DNA phosphodiesterase 1 (TDP1): qHTS in cells in absence of CPT. Potency, µM (titrated, usually from 46.2 µM), without a hit: at the top dose activity change, negative = growth inhibition, actives largely listed as inhibitors. 420,000 compounds, 15% hits. DT40 Tdp1-/- hTDP1 cells, no CPT, ATP luminescence, 48 h. AID 686978, 2013; note: potency is the fitted concentration of half-maximal effect; nearly all actives have a fitted effect of over 55% in size
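Readout: luminescence from CellTiter-Glo after 30 min in the dark at RT. Cells: DT40 Tdp1-/- with stable hTDP1, 400/well. Exposure: compounds alone, ≥48 hr, 37 °C.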
VP16 counter = VP16 counterscreen qHTS for inhibitors of ROR gamma transcriptional activity; Drosophila S2 Gal4-VP16 UAS-luciferase, luminescence, 20 h; Potency, µM (titrated, usually from 53.6 µM), for the others: at the highest dose activity, negative = inhibition, hits mostly inhibitors; 310,000 compounds, 3.5% hits;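 note: Gal4-VP16 expression switched on by copper sulfate through the metallothionein promoter; potency is the fitted concentration of half-maximal effect; nearly all actives have a fitted effect of over 50% in size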
ELG1 repair inh = qHTS screen for small molecules that inhibit ELG1-dependent DNA repair in human embryonic kidney (HEK293T) cells expressing luciferase-tagged ELG1. HEK293T ELG1-luciferase reporter, luminescence, 16 h; DNA damage induced by 5-fluorouridine. Potency, µM (top dose mostly 46.1 µM), for inactives: top-dose activity change, negative = inhibition, usual class: inhibitors. 330,000 compounds, 2.3% hits. AID 504467, 2011; note: potency is the fitted concentration of half-maximal effect; nearly all actives have a fitted effect of over 55% in size
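Quantitative HTS, concentration-response format. 2,000 cells/well co-treated with 5-fluorouridine and compound, 16 hr in 5% CO2 at 37 °C; ONE-Glo luminescence read after 30 min.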
IL1B secr inh = qHTS for Inhibitors of Inflammasome Signaling: IL-1-beta AlphaLISA Primary Screen | THP-1 LPS/ATP IL-1B secretion, AlphaLISA, 16 h; active compounds read low | activity change, % at 57.5 µM | 360,000 compounds, 4.7% hits; in the data active = activity change below about -50%; inconclusive = mostly about -30% to -49%
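THP-1 cells pretreated 1 hr with compounds (up to 57.5 uM final), then stimulated with LPS (250 ng/mL final) plus ATP (1.25 mM final); secreted IL-1B measured by AlphaLISA after 16 hr, decreased signal indicating inhibition.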
TDP1 cell CPT = qHTS for Inhibitors of human tyrosyl-DNA phosphodiesterase 1 (TDP1): qHTS in cells in presence of CPT | chicken DT40 Tdp1-/-;hTDP1 cells + 20 nM CPT, ATP luminescence, 48 h | Potency, µM (titrated, usually from 46.2 µM), for inactives: at the top dose activity change, negative = growth inhibition, actives largely listed as inhibitors | 420,000 compounds, 12% hits; note: potency is the fitted concentration of half-maximal effect; nearly all actives have a fitted effect of over 55% in size
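Cell growth measured by CellTiter-Glo luminescence after a minimum 48 h, 37 C compound exposure with 20 nM CPT in Tdp1-knockout DT40 cells stably expressing hTDP1, seeded 400/well; qHTS titration format.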
An asterisk follows results filed as active. Unless noted, calls come from the whole dose curve; as a rule, active = well fitted curve in the direction sought with a large enough effect; inconclusive = small, poorly fitted or top-dose-only effect, or another doubt; inactive = no such curve, though single readings can be large; an effect the other way counts as inactive or inconclusive. % is set by controls: 0 for no effect and ±100 for the full control effect.

How did CN(C(=S)NC(=O)CCCOc1ccc(Cl)cc1Cl)c1ccccc1 do in these assays?
RORg inh: 5.6µM*; TDP1 cell noCPT: 16µM*; VP16 counter: -77%; ELG1 repair inh: 8%; IL1B secr inh: -4; TDP1 cell CPT: inconclusive

Results for COc1ccc2cc(OCC(=O)NNC(=O)Nc3ccc(C(C)=O)cc3)ccc2c1 ?
RORg inh: -11%; TDP1 cell noCPT: inconclusive; VP16 counter: 0%; ELG1 repair inh: inconclusive; IL1B secr inh: -8; TDP1 cell CPT: inconclusive

Results for CN(C)S(=O)(=O)c1ccc2c(c1)/C(=C/c1cc3c([nH]1)CCCC3)C(=O)N2 ?
TDP1 cell noCPT: 3.3µM*; ELG1 repair inh: 16%; IL1B secr inh: -11; TDP1 cell CPT: 4.6µM*

How did Cn1cccc1/C=N/NC(=O)c1cc(-c2cccs2)nc2ccccc12 do in these assays?
RORg inh: 7.1µM*; TDP1 cell noCPT: 5.8µM*; VP16 counter: inconclusive; ELG1 repair inh: inconclusive; IL1B secr inh: 21; TDP1 cell CPT: 8.2µM*

What do the screens show for `CS(=O)(=O)N1CCCC(C(=O)Nc2ccc(F)cc2)C1` (stereo unspecified)?
RORg inh: -3%; TDP1 cell noCPT: -22%; VP16 counter: -17%; ELG1 repair inh: 17%; IL1B secr inh: 1; TDP1 cell CPT: -11%

How did O=C(c1nc2ccc(Cl)cn2c1CN1CCC[C@H]1CO)N1CCc2ccccc2C1 do in these assays?
TDP1 cell noCPT: inconclusive; IL1B secr inh: 7; TDP1 cell CPT: -24%

What do the screens show for `CNc1cnc(-c2ccsc2)cn1`?
TDP1 cell noCPT: 1%; IL1B secr inh: -4; TDP1 cell CPT: 7%

How did CCOC(=O)Nc1ccc2nc(-c3cscn3)[nH]c2c1 do in these assays?
TDP1 cell noCPT: 5.8µM*; IL1B secr inh: 5; TDP1 cell CPT: 6.5µM*

What do the screens show for `O=C(Nc1nnc([C@H]2C[C@H](O)[C@@H](CO)O2)s1)C(c1ccccc1)c1ccccc1`?
TDP1 cell noCPT: -9%; IL1B secr inh: 5; TDP1 cell CPT: -26%

What do the screens show for `COc1ccccc1CNC(=O)c1cc(-c2ccncc2)nc2c(Cl)cccc12`?
RORg inh: -15%; TDP1 cell noCPT: inconclusive; VP16 counter: -3%; ELG1 repair inh: inconclusive; IL1B secr inh: -15; TDP1 cell CPT: inconclusive

What do the screens show for `CC1CCN(CC[S-])CC1.O.O.[Cl][Pt]`?
TDP1 cell noCPT: 1.6µM*; TDP1 cell CPT: 1.3µM*

What do the screens show for `CC[N+](CC)(CC)c1ccc(/C=C/c2ccnc3ccccc23)cc1`?
TDP1 cell noCPT: 0.32µM*; TDP1 cell CPT: 0.4µM*

Results for COc1ccc(N(CC(C)C)S(=O)(=O)c2nnc(NC(=O)CC(C)C)s2)cc1 ?
RORg inh: -21%; TDP1 cell noCPT: inconclusive; VP16 counter: -10%; ELG1 repair inh: -1%; IL1B secr inh: 11; TDP1 cell CPT: 3.7µM*

Results for O=C(C[n+]1cc(Br)cc(Br)c1)c1ccc2ccccc2c1 ?
TDP1 cell noCPT: inconclusive; TDP1 cell CPT: -24%

How did Cc1ccc(Cn2c(=O)c3ccccc3n3c(CCC(=O)O)nnc23)cc1 do in these assays?
TDP1 cell noCPT: 3%; IL1B secr inh: -10; TDP1 cell CPT: 3%

How did CCN(CC)S(=O)(=O)c1ccc(NC2c3ccccc3C(=O)N2c2ccc(C)cn2)cc1 (stereo unspecified) do in these assays?
RORg inh: 39%; TDP1 cell noCPT: inconclusive; VP16 counter: 3%; ELG1 repair inh: 8%; IL1B secr inh: 11; TDP1 cell CPT: inconclusive

What do the screens show for `COc1ccc(C(=O)NNC(=S)NC(=O)c2ccc(Cl)cc2)cc1`?
TDP1 cell noCPT: 23µM*; IL1B secr inh: 68; TDP1 cell CPT: inconclusive

Results for C=CCc1ccc(OCC(O)CN2CCN(c3ccccc3OC)CC2)c(OC)c1 (stereo unspecified) ?
RORg inh: -26%; TDP1 cell noCPT: -8%; VP16 counter: -2%; ELG1 repair inh: -12%; IL1B secr inh: inconclusive; TDP1 cell CPT: -19%

How did Cn1c(=O)[nH]c(=O)c2c1nc(N1CCOCC1)n2Cc1ccccc1 do in these assays?
TDP1 cell noCPT: -27%; TDP1 cell CPT: inconclusive

How did COc1ccc2cc(C#N)c(SCC(=O)OCc3ccccc3)nc2c1 do in these assays?
TDP1 cell noCPT: -19%; TDP1 cell CPT: -5%

What do the screens show for `CC(C)Cn1c(N)c(C(=O)COC(=O)[C@H](C)NC(=O)c2ccccc2Cl)c(=O)n(C)c1=O`?
TDP1 cell noCPT: -29%; ELG1 repair inh: -16%; IL1B secr inh: 7; TDP1 cell CPT: inconclusive

What do the screens show for `CCOC(=O)[C@]12CCCC=C1N(Cc1ccccc1)C(=O)[C@H](CC(=O)NCCCN1CCCC1=O)C2`?
TDP1 cell noCPT: -2%; IL1B secr inh: 4; TDP1 cell CPT: -3%

What do the screens show for `CCOC(=O)C1=C(C)N(C)C(C)=C(C(=O)OCC)C1c1ccc(Cl)cc1`?
RORg inh: -25%; TDP1 cell noCPT: inconclusive; VP16 counter: 22µM*; ELG1 repair inh: -6%; IL1B secr inh: inconclusive; TDP1 cell CPT: inconclusive

Screening results from PubChem.
